Results on 42 compounds are retold here after PubChem BioAssay AID602329 (Broad Institute, 2012).

SMILES strings stand for the structures. Out of some 360,000 compounds screened, about 510 (0.14%) were called active.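 Rule for the calls: active = mean normalized replicate activity at least 40 and at least half of replicates scoring 40 or more; inconclusive = only one of the two criteria met; inactive = mean below 40 and under half of replicates reaching 40.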 The sample as a whole holds a higher share of actives than the screen did.

In this assay the target is DNA repair and recombination protein RAD54-like (Homo sapiens) (UniProt Q92698). In words: inhibitors of human RAD54 branch migration, primary screen, biochemical, fluorescence, single point (AID 602329).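 Note: 0% = median of neutral control wells and 100% = median of positive control wells; inhibitors cause a drop in the FAM fluorescence signal.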 The settings on record: RAD54 Holliday junction branch migration, FAM/BHQ fluorescence; at 10.4 µM; active compounds read high.
DNA repair and recombination protein RAD54-like (Homo sapiens), sequence (Q92698 whole entry, looked up): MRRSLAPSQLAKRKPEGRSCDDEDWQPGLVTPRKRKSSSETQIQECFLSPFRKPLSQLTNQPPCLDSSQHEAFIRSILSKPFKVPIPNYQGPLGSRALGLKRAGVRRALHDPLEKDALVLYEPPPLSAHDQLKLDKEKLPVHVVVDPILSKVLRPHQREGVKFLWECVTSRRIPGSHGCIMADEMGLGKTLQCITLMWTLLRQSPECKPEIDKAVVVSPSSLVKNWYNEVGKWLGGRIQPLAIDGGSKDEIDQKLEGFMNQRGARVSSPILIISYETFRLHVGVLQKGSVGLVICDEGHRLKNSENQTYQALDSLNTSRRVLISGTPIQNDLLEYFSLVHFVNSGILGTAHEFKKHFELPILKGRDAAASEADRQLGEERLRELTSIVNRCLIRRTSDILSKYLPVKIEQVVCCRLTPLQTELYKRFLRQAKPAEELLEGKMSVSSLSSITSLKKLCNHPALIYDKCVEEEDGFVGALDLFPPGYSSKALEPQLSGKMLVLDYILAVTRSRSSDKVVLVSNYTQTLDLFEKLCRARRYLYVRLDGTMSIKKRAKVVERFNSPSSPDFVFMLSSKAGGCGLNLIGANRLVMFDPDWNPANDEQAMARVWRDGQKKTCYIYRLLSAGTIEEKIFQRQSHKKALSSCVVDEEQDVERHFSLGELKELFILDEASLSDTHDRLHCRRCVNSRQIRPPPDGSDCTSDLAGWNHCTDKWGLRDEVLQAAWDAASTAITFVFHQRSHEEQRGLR
Regarding `CCC(=O)N(C)C[C@H]1Oc2ncc(C#C[C@@H](C)O)cc2C(=O)N([C@@H](C)CO)C[C@H]1C`, the inhibition (in general, the drop in the measured response relative to a control, in per cent) was 0.495% (inactive).
To `CC(C)NC(=O)Nc1ccc2c(c1)C(=O)N(C)[C@H]1CC[C@H](CC(=O)NCc3ccc(F)cc3)O[C@H]1CO2` belongs 7.11% (inactive).
For `CN1c2ccc(C3=CCCCC3)cc2[C@@H]2[C@@H](CCN2C(=O)Nc2cc(F)ccc2F)[C@@H]1CO`, the inhibition is 7.43% (inactive).
In the case of `O=C(C[C@@H]1C=C[C@@H](NC(=O)Nc2cccc(F)c2)[C@H](CO)O1)NCC1CCCCC1`, the inhibition is -1.32% (inactive).
With `C[C@@H](NC(=O)C[C@H]1CC[C@H](NS(=O)(=O)c2cccc(F)c2)[C@H](CO)O1)c1ccccc1`, the inhibition is 0.335% (inactive).
To `O=C(Cc1ccncc1)NCC[C@H]1CC[C@H](NC(=O)Nc2cccc(F)c2)[C@H](CO)O1` belongs -5.21% (inactive).
In the case of `C#CCOCCOCCOCCNc1nc(N2CCN(C(=O)[C@H](CCCCN)n3cc([C@@H](N)C(C)CC)nn3)CC2)nc(N2CCN(C(=O)[C@H](Cc3ccc(O)cc3)n3cc([C@@H](N)C(C)CC)nn3)CC2)n1` (some centres not stated) it was -6.01% (inactive); in that of `COc1cccc(-c2ccc3n(c2=O)C[C@@H]2[C@@H](CO)[C@H](C(=O)N4CCCCC4)N[C@H]32)c1`, -5.16% (inactive).
For `C[C@H](O)C#Cc1cnc2c(c1)C(=O)N([C@H](C)CO)C[C@@H](C)[C@@H](CN(C)C(=O)Nc1ccc(C(F)(F)F)cc1)O2`, the inhibition was -3.33% (inactive).
To `CC(C)n1cnc2c(NCc3ccccc3)cc(OCC3CCN(C)CC3)cc21` belongs 78.7% (active); to `COc1ccc(S(=O)(=O)N2CCOCC2)cc1NC(=O)c1ccc(OCC(C)C)c(OC)c1`, 3.95% (inactive).
To `CN1c2ccc(Br)cc2[C@@H]2[C@@H](CCN2S(=O)(=O)c2ccc(F)cc2)[C@@H]1CO` belongs -1.32% (inactive); to `C[C@@H]1CN([C@@H](C)CO)C(=O)c2cc(C#Cc3ccncc3)cnc2O[C@@H]1CN(C)C(=O)CN(C)C`, 0.163% (inactive); to `CN1c2ccc(-c3ccc(F)cc3)cc2[C@@H]2[C@@H](CCN2S(=O)(=O)c2ccc(F)cc2)[C@@H]1CO`, -1.5% (inactive).
As for `C[C@@H]1CCCCO[C@@H](CN(C)C(=O)NC2CCCCC2)[C@H](C)CN([C@H](C)CO)C(=O)c2cc(NC(=O)c3ccccc3)ccc2O1`, the inhibition was -0.448% (inactive).
To `Cc1ccc(S(=O)(=O)Nc2ccc3c(c2)C(=O)N([C@H](C)CO)C[C@H](C)[C@H](CN(C)Cc2ccccc2)OCCCC[C@@H](C)O3)cc1` belongs 5.79% (inactive); to `COc1ccc(CN(C)C[C@@H]2Oc3ccc(NC(=O)Nc4ccc(OC)cc4)cc3C(=O)N([C@H](C)CO)C[C@H]2C)cc1`, 67.3% (active).
On to `NC(N)=Nc1nc(-c2ccccc2)c2cc(Cl)ccc2n1`, for which the inhibition is 58.9% (active).
Turning to `C[C@@H]1CN([C@H](C)CO)C(=O)c2cc(NC(=O)CCCN(C)C)ccc2O[C@H]1CN(C)S(=O)(=O)c1ccc(Cl)cc1`, the inhibition is 3.22% (inactive).
As to `CC(C)NC(=O)Nc1ccc2c(c1)C(=O)N([C@H](C)CO)C[C@@H](C)[C@@H](CN(C)Cc1ccncc1)O2`, the inhibition is -0.866% (inactive).
To `O=C(C[C@@H]1C=C[C@@H](NC(=O)c2cccnc2)[C@H](CO)O1)NCCN1CCCCC1` belongs 0.617% (inactive); to `CC(=O)N(C)C[C@@H]1Oc2cc(C#Cc3ccccc3F)ccc2S(=O)(=O)N([C@@H](C)CO)C[C@@H]1C`, -0.527% (inactive); to `C[C@H](CO)N1C[C@H](C)[C@H](CN(C)C(=O)Nc2ccccc2)Oc2c(NC(=O)Nc3ccc(C(F)(F)F)cc3)cccc2C1=O`, 0.373% (inactive).
To `CN1C(=O)c2cc(NS(=O)(=O)c3ccccc3F)ccc2OC[C@@H]2O[C@@H](CC(=O)NC3Cc4ccccc4C3)CC[C@@H]21` belongs -2.97% (inactive).
To `CCN(CC)CCNc1ccc(Cl)cc1[N+](=O)[O-]` belongs 7.16% (inactive).
Turning to `O=C(C1CCC1)N1CC[C@H]2[C@H](CO)Nc3ccc(-c4cccc(F)c4)cc3[C@H]21`, the inhibition is 2.5% (inactive).
In the case of `COc1ccc(/C=C(\NC(=O)c2ccccc2)C(=O)NCCN2CCOCC2)cc1OC` it was -3.48% (inactive).
To `CO[C@@H](CN(C)C(=O)c1ccc2c(c1)OCO2)[C@@H](C)CN([C@H](C)CO)S(=O)(=O)c1ccccc1` belongs 2.31% (inactive); to `CN1CCN(CCCNC(=O)c2cc3c(=O)oc4ccccc4c3s2)CC1`, 55.7% (active); to `COc1ccccc1-c1ccc2n(c1=O)C[C@H]1[C@H](CO)[C@@H](C(=O)N[C@@H](C)c3ccccc3)[C@@H]2N1C`, -1.98% (inactive).
In the case of `CC(=O)N1[C@H](CO)[C@@H](c2ccccc2)[C@@H]1CN(CC(C)C)C(=O)c1ccccn1`, the inhibition was -0.684% (inactive).
In the case of `C=CC(=O)Nc1ccc(Nc2ccnc(Nc3ccc(N4CCN(C)CC4)cc3)n2)cc1` it was 81.2% (active); in that of `COc1ccc(CN(C)C[C@@H]2Oc3ccc(NC(=O)NC(C)C)cc3C(=O)N([C@@H](C)CO)C[C@H]2C)cc1`, 56.8% (active); in that of `COc1ccc(NC(=O)N(C)C[C@H]2OCCCC[C@@H](C)Oc3ccc(NC(=O)c4ccncc4)cc3C(=O)N([C@@H](C)CO)C[C@H]2C)cc1`, 2.64% (inactive).
As for `O=C(c1cccnc1)N1CCCCN2[C@@H](CO)[C@H](c3ccc(C#Cc4ccccc4)cc3)[C@@H]2C1`, the inhibition was 1.81% (inactive).
On to `CN1C(=O)c2cc(NS(=O)(=O)c3ccc(Cl)cc3)ccc2OC[C@@H]2O[C@H](CC(=O)O)CC[C@@H]21`, for which the inhibition was -1.23% (inactive).
On to `C[C@@H]1CN([C@H](C)CO)S(=O)(=O)c2ccc(C3=CCCC3)cc2O[C@@H]1CN(C)C(=O)C1CCC1`, for which the inhibition is -3.7% (inactive).
In the case of `CN1C[C@@H](CO)O[C@@H](n2cnc3c(N4CCN(CCO)CC4)ncnc32)C1` it was -0.96% (inactive).
Consider `CCCC#Cc1cnc2c(c1)C(=O)N([C@H](C)CO)C[C@@H](C)[C@@H](CN(C)C(=O)Nc1ccccc1F)O2`, for which the inhibition is -0.939% (inactive).
In the case of `Cc1ccccc1-c1ccc2c(c1)O[C@@H](CN(C)Cc1ccc(C(=O)O)cc1)[C@H](C)CN([C@H](C)CO)S2(=O)=O` it was 0.48% (inactive).
For `CCCN(C)C[C@H]1Oc2cc(-c3ccc(C)cc3)ccc2S(=O)(=O)N([C@H](C)CO)C[C@H]1C`, the inhibition was -15% (inactive).
In the case of `COc1cccc(NC(=O)N(C)C[C@H]2Oc3cc(/C=C/c4ccccc4)ccc3S(=O)(=O)N([C@H](C)CO)C[C@@H]2C)c1` it was -2.16% (inactive).
